Bioassay records as filed in PubChem BioAssay.
Sampled rows, rich in hits. Any-hit rate of the full collection: about 12%.
SARS PLP yeast – inhibitors of SARS-CoV papain-like protease in yeast; S. cerevisiae expressing SARS-CoV PLpro, growth rescue; Potency, µM (titrated, usually from 32.9 µM), usual class: activators; 0.19% of 330,000 active; AID 485353; calls by dose curve; note: nearly all actives have a fitted effect of over 55% in size
Pf growth 96h – inhibits malaria parasite growth, 96 h. Potency, µM (top dose mostly 28.7 µM), most hits filed as inhibitors. P. falciparum luciferase reporter growth, 96 h. 6.9% of 320,000 active
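Two-generation exposure (96 h) targets delayed-death phenotype. Reporter parasites carrying integrated firefly luciferase, in red cells at 2% hematocrit and 0.05% parasitemia final, kept at 37 C, 5% CO2; luminescence loss indicates inhibition.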
Pf growth 48h – inhibits P. falciparum growth in the first generation, 48 h. Potency, µM (titrated, usually from 28.7 µM), hits mostly inhibitors. P. falciparum luciferase growth in erythrocytes, 48 h. AID 504832. 5.9% of 310,000 active
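Erythrocytes infected with P. falciparum carrying an integrated firefly luciferase reporter (2% hematocrit, 0.1% parasitemia final) were exposed to compounds in RPMI 1640 with 0.5% Albumax at 37 C, 5% CO2. Growth inhibition was scored as reduced luminescence.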
Sm TGR inh – inhibitors of Schistosoma mansoni thioredoxin glutathione reductase; Q962Y6; purified TGR, DTNB reduction, TNB absorbance 405 nm; Potency, µM (highest dose often 114 µM), usual class: inhibitors; 3% of 360,000 active; AID 485364; note: nearly all actives have a fitted effect of over 60% in size
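TGR 20 nM + NADPH 100 uM (dispensed conc.), cpd preinc 15 min RT; start with NADPH (500 uM addition) then DTNB (15 mM addition). Kinetic TNB absorbance, 405 nm filter. Four-parameter Hill fit across titration.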
Of the large screens only hits and unclear results are named; the others gave an inactive call; ! = a repeat was not active. Unless noted, calls come from the whole dose curve; as a rule, active = well fitted curve in the direction sought with a large enough effect; inconclusive = small, poorly fitted or top-dose-only effect, or another doubt; inactive = no such curve, though single readings can be large; an effect the other way counts as inactive or inconclusive.

Cc1ccc(Sc2ccc(N3CCCC(C(=O)Nc4ccc(F)c(Cl)c4)C3)nn2)cc1 (stereo unspecified)	none (no result: SARS PLP yeast, Pf growth 96h, Pf growth 48h)
CCOC(=O)c1ccccc1NC(=O)C(=O)Nc1ccc2nc3n(c(=O)c2c1)CCCCC3	none (no result: SARS PLP yeast, Pf growth 96h, Pf growth 48h)
CS(=O)(=O)NCCOc1ccc(S(=O)(=O)NCCOc2ccccc2)cc1	Pf growth 48h 10µM
COc1cc(C(=O)NCCc2ncccc2C)ccc1OC1CCN(C(C)=O)CC1	Pf growth 48h 9.3µM
C[C@@H](CN1CCC(Cc2ccccc2)CC1)[C@@H](O)c1ccc(O)cc1	Pf growth 48h inconclusive (no result: SARS PLP yeast)
Cc1ccc(S(=O)(=O)N(C)c2cc(S(=O)(=O)N3CCC(C)CC3)c(C)cc2C)cc1	Pf growth 96h 12µM, Pf growth 48h 10µM
Cc1cc(C(=O)CN2CCCC2)c(C)n1-c1ccc(F)cc1	Pf growth 96h inconclusive, Pf growth 48h inconclusive, Sm TGR inh 45µM
COc1cccc(-n2c(CN3CCOCC3)nc3ccc([N+](=O)[O-])cc3c2=O)c1	Pf growth 48h inconclusive
CCOc1ccc(S(=O)(=O)Nc2ccc3c(c2)OCO3)cc1	none
O=C(OCCN1C(=O)c2ccccc2C1=O)c1ccc(S(=O)(=O)N2CCCCCC2)cc1	none
CC1CCCN(C(=O)COC(=O)c2cc(Br)ccc2O)C1 (stereo unspecified)	none (no result: Pf growth 96h, Pf growth 48h, Sm TGR inh)
Cc1ccccc1N=C1NC(=O)C(CO)(CO)S1	none
O=C(Nc1nnc(Cc2ccccc2)s1)c1ccccc1	Pf growth 96h inconclusive
COc1ccccc1N1CCN(CC(O)COc2ccc(C)cc2C(C)(C)C)CC1 (stereo unspecified)	none (no result: SARS PLP yeast, Pf growth 96h, Pf growth 48h)
O=C(CCC(=O)N1CCOc2ccccc21)Nc1ccccc1Cl	none
CCOC(=O)c1c(NC(=O)C(Sc2ccccc2)c2ccccc2)sc(C(N)=O)c1C (stereo unspecified)	Pf growth 96h 9.28µM, Pf growth 48h inconclusive
COc1ccc(NC(=O)Nc2cccc3c2O[C@H](CN(C)C(=O)Nc2ccc4c(c2)OCO4)[C@@H](C)CN([C@H](C)CO)C3=O)cc1	none (no result: Pf growth 96h, Pf growth 48h, Sm TGR inh)
COC(=O)C1=C(c2ccc(OC(F)(F)F)cc2)C[C@@H]2CC[C@H]1N2C(=O)NCC1CC1	Pf growth 96h inconclusive, Pf growth 48h inconclusive
CC1Cc2ccccc2N1S(=O)(=O)c1cccc(C(=O)NCc2ccncc2)c1 (stereo unspecified)	Pf growth 48h inconclusive
Cn1nnc(NC(=S)NC(=O)/C=C/c2ccco2)n1	Sm TGR inh 3.2µM
O=C(/C=C/c1ccccc1)N1CCC(Cc2ccccc2)CC1	Pf growth 96h 8.3µM, Pf growth 48h inconclusive
COc1ccccc1CNC(=O)CCC1N=C2c3ccccc3N=C(SCC(=O)NCC3CCCO3)N2C1=O (stereo unspecified)	Pf growth 96h 4.15µM
COc1ccc(-n2c(CN3CCN(c4ccccn4)CC3)nc3ccc([N+](=O)[O-])cc3c2=O)c(OC)c1	Pf growth 48h 11.7µM
CCN(CC)S(=O)(=O)c1ccc2c(c1)nc(CN(C)C(=O)Nc1ccc(C)c(F)c1)n2C	none (no result: SARS PLP yeast, Pf growth 96h, Pf growth 48h)
COc1ccc(-c2c(C)c3cc(O)ccc3oc2=O)cc1OC	Pf growth 96h inconclusive
COc1cccc(CNC(=O)CCCn2c(=O)c3cccn3c3ccc(F)cc32)c1OC	none (no result: SARS PLP yeast, Pf growth 96h, Pf growth 48h)
COc1ccc(C(=O)C(CN2CCCC2)c2ccccc2)cc1 (stereo unspecified)	Pf growth 48h 13µM
Cc1noc(C)c1C(=O)N1CCC(Cc2ccccc2)CC1	none (no result: Pf growth 96h)
Cc1ccc(S(=O)(=O)N(CC(=O)NCc2ccco2)Cc2ccc(F)cc2)cc1	Pf growth 96h inconclusive, Pf growth 48h inconclusive, Sm TGR inh 40µM
CCn1c(SC(C)C(=O)Nc2ccc3c(c2)OCCO3)nnc1C1CC1 (stereo unspecified)	none
NC(=O)c1ccc(NC(=O)COC(=O)/C=C/c2ccc3c(c2)OCO3)cc1	none
COc1cc(CN(C(=O)c2ccco2)c2ccc(C)cc2)ccc1O	Pf growth 96h inconclusive, Pf growth 48h 12µM
COc1ccc(NC(=O)C(=O)NNC(=O)c2cccs2)cc1	Pf growth 96h 3.7µM
O=C(O)CCN1C(=O)c2ccc(NC(=O)CCc3ccccc3)cc2C1=O	Pf growth 96h 12µM
COc1ccc(-n2c(C)cc(C(=O)C[N+]34CCN(CC3)CC4)c2C)cc1	Pf growth 96h 5.9µM
COc1ccc(C(C)=O)cc1COC(=O)c1cc(=O)c2ccccc2o1	Sm TGR inh 1.8µM
COC(=O)c1sccc1NC(=O)C1C2C=CC(O2)C1C(=O)O (stereo unspecified)	none (no result: Pf growth 96h)
CC(C)(C)OC(=O)N/N=C\C=C\c1ccc2c(c1)OCO2	Pf growth 96h 3.7µM
COc1ccc(-c2cn3nc(SCC(=O)NC4CCCCC4)ccc3n2)cc1	Pf growth 96h inconclusive
CC1(C)COCN1S(=O)(=O)c1ccc(C(=O)Nc2nnc(-c3ccc(Cl)s3)o2)cc1	Pf growth 48h 4.1µM
CC1CN(C(=O)c2ccc(Br)c(S(=O)(=O)N3CCOCC3)c2)CC(C)O1 (stereo unspecified)	none
O=C(CCc1nnc2ccc(NCc3ccco3)nn12)Nc1ccc(F)cc1F	Pf growth 96h inconclusive
N[C@@H](Cc1ccc(N(CCCl)CCCl)cc1)C(=O)O	Pf growth 96h 9.5µM!, Pf growth 48h inconclusive, Sm TGR inh 14µM (no result: SARS PLP yeast)
COCCn1c(C)cc(O)c(C(c2ccccc2)N2CCN(CCO)CC2)c1=O (stereo unspecified)	Sm TGR inh 3.5µM (no result: SARS PLP yeast, Pf growth 96h, Pf growth 48h)
COc1ccc(-c2cc(C(=O)Nc3c(C(=O)c4ccc(C)c(F)c4)oc4ccccc34)no2)cc1	none (no result: SARS PLP yeast, Pf growth 96h, Pf growth 48h)
COc1cccc(C2CC(c3cccc(Br)c3)n3ncnc3N2)c1 (stereo unspecified)	Pf growth 96h 11.7µM
COc1ccc(C2CC(c3cccc(Cl)c3)n3nc(N)nc3N2)cc1 (stereo unspecified)	Pf growth 96h 9.28µM
CC(=O)NC(CC(=O)OCC(=O)c1c(N)n(CC(C)C)c(=O)n(C)c1=O)c1ccccc1 (stereo unspecified)	Pf growth 96h 9.3µM, Pf growth 48h 12µM
CN(C)CCN(C(=O)C1CCN(S(=O)(=O)c2cccs2)CC1)c1nc2ccc(F)cc2s1	none
CCOc1ccc(C(C(=O)NCC2CCCO2)N(Cc2cccnc2)C(=O)c2snc(C(N)=O)c2N)cc1 (stereo unspecified)	Pf growth 48h inconclusive
CCN(CC)c1ccc2c(c1)oc(=O)c1c(Cl)cc(=O)oc12	Sm TGR inh 6.31µM (no result: Pf growth 96h)
CCN(CC)CCC(c1ccc2c(c1)OCO2)c1c(O)cc(OC)cc1OC (stereo unspecified)	Pf growth 96h 2.94µM, Pf growth 48h 1.47µM
Cc1cc(C)c(NC(=O)Cn2nc(-c3ccncc3)ccc2=O)c(C)c1	none (no result: SARS PLP yeast, Pf growth 96h, Pf growth 48h)
COc1ccc(NC(=O)c2nn(C)cc2[N+](=O)[O-])cc1	none
COc1ccc(CCCc2nnc(SCC(=O)Nc3cc(F)ccc3C)o2)cc1	none (no result: SARS PLP yeast, Pf growth 96h, Pf growth 48h)
